# Measurements taken from patent US20260200999, “SYNTHETIC TRANSCRIPTION FACTORS” (ETH ZURICH, published 2026).
# Columns and labels:
# [1] = target: T1, MTERF1 73-399::RelA 430-551 (Homo sapiens, UniProt Q99551 SEQ:1-327); assay: cell_activity; HEK293 reporter; reduced but not abolished; conditions: tags: RelA 430-551 TAD fusion; dsDNA, one strand shown
# T1 chain: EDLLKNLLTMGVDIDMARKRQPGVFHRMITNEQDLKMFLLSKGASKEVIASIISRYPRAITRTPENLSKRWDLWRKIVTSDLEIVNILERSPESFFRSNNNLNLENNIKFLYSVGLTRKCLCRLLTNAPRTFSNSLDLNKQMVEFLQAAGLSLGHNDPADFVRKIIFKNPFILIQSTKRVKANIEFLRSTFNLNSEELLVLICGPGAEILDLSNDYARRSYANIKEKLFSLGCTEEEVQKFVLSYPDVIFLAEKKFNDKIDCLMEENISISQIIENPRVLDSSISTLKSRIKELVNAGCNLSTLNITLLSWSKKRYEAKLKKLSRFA
# [2] = target: T2, MTERF1 104-399::RelA 430-551 (Homo sapiens, UniProt Q99551 SEQ:1-296); assay: as above; conditions: tags: RelA 430-551 TAD fusion; dsDNA, one strand shown
# T2 chain: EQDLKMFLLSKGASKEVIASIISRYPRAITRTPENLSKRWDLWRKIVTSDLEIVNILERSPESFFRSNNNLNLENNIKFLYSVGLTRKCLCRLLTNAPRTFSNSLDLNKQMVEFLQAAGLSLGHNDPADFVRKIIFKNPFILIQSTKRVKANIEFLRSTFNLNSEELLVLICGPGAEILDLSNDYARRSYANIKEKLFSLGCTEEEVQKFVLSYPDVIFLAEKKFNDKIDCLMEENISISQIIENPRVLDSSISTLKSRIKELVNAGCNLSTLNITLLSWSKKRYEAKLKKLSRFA
sequence,measurement,setting,value
TAAGATGGCAGAGCCCGGTAATTAAGATGGCAGAGCCCGGTAATTAAGATGGCAGAGCCCGGTAATTAAGATGGCAGAGCCCGGTAATTAAGATGGCAGAGCCCGGTAAT,binding signal,[1],~1.5 fold less than MTF
same,binding signal,[2],~1.5 fold less than MTF
